Sampled rows, rich in hits. Any-hit rate of the full collection: about 12%.
JMJD2A Tudor inh = qHTS Assay for Inhibitors of JMJD2A-Tudor Domain; Lysine-specific demethylase 4A (Homo sapiens), O75164; AlphaScreen JMJD2A-Tudor / H3K4me3 peptide binding; Potency, µM (titrated, usually from 114 µM), hits mostly inhibitors; 390,000 compounds, 4.4% hits; also: nearly all actives have a fitted effect of over 50% in size
Target sequence (O75164 whole entry, looked up, the tested form may be a part): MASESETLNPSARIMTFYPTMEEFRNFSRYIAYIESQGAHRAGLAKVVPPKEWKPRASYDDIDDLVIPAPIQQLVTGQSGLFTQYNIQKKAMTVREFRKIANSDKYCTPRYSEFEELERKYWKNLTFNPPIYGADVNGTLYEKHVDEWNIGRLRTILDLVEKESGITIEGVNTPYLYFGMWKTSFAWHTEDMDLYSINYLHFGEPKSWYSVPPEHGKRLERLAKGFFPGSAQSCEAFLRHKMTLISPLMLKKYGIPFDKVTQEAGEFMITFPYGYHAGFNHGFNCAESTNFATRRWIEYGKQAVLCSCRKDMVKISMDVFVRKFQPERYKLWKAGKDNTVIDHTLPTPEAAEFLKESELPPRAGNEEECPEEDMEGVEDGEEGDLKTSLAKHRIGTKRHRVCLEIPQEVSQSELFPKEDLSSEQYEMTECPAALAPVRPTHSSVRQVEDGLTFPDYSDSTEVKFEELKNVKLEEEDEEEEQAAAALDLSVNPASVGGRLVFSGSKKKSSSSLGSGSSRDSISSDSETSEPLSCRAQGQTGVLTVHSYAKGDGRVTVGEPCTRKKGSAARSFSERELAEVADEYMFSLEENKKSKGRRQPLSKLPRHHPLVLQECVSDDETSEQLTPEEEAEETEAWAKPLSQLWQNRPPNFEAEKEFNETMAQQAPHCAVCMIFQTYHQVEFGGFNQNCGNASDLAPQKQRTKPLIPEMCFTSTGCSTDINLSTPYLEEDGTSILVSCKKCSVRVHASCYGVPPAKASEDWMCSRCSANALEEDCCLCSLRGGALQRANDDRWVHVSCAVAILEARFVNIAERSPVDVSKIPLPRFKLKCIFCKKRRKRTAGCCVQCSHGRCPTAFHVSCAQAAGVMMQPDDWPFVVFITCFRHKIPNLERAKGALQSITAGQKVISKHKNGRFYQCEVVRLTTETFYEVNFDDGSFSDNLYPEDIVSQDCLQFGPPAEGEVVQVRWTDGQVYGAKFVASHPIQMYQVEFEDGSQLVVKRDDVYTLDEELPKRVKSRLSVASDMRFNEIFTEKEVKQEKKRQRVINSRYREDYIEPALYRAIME
HP1b chromo inh = HTS for Inhibitors of HP1-beta Chromodomain Interactions with Methylated Histone Tails. Chromobox protein homolog 1 (Homo sapiens), P83916. AlphaScreen HP1-beta / biotin-H3K9me3 peptide binding. Potency, µM (highest dose often 114 µM), hits mostly inhibitors. 390,000 compounds, 0.56% hits. AID 540317, 2011; also: nearly all actives have a fitted effect of over 70% in size
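AlphaScreen: HP1-beta (50 nM) preformed 30 min with biotin-H3(1-18)K9me3 peptide (50 nM) in PBS pH 7.4, 0.01% Tween-20. Compound added for 30 min at RT, then streptavidin donor/nickel chelate acceptor beads (10 ug/mL) for 30 min.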
BAZ2B block = qHTS Assay for Inhibitors of BAZ2B; 360,000 compounds, 4.4% hits; AlphaScreen BAZ2B-H3K14Ac peptide displacement; AID 504333, 2011; Potency, µM (doses to about 114 µM), most hits filed as inhibitors; also: nearly all actives have a fitted effect of over 60% in size
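Protein-peptide AlphaScreen: BAZ2B 50 nM, b-H3K14Ac 50 nM, 1x PBS pH 7.4 + 0.01% Tween-20. Preincubation 30 min RT; cpd 30 min RT (top 110 uM); beads 20 min RT, light-protected.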
PLK1 PBD block = qHTS for Inhibitors of PLK1-PDB (polo-like kinase 1 - polo-box domain): Primary Screen; Plk1 PBD binding of FITC phosphopeptide, fluorescence polarization; Potency, µM, usual class: inhibitors; 360,000 compounds, 2.8% hits; AID 720504, 2013; also: series mostly up to about 57 µM; nearly all actives have a fitted effect of over 65% in size
G9a block = qHTS Assay for Inhibitors of Histone Lysine Methyltransferase G9a; G9a H3K9 monomethylation, AlphaScreen, 2 h; 350,000 compounds, 8.8% hits; AID 504332, 2011; Histone-lysine N-methyltransferase EHMT2 (Homo sapiens), Q96KQ7; Potency, µM (highest dose often 102 µM), usual class: inhibitors; also: nearly all actives have a fitted effect of over 75% in size
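Methyltransferase reactions run at room temperature for 2 h (20 nM enzyme, 500 nM biotin-H3K9 peptide, 20 uM SAM) after a 15 min compound preincubation; product detected by AlphaScreen beads and anti-H3K9me1 antibody.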
Sfp inh = qHTS Assay for Inhibitors of Bacillus subtilis Sfp phosphopantetheinyl transferase (PPTase); Potency, µM, hits mostly inhibitors; 310,000 compounds, 3.5% hits; Biochemical Sfp PPTase activity, qHTS; 4'-phosphopantetheinyl transferase ffp (Bacillus subtilis), Q9F4F7;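 also: the enzyme is Sfp with the accession as filed and its product quenches rhodamine fluorescence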
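Sfp 15 nM + cpd, 15 min RT; start w/ rhodamine-CoA 5 uM, BHQ-2-YbbR 12.5 uM (final); 50 mM Hepes pH 7.6, 10 mM MgCl2, 0.01% NP-40, 0.01% BSA; read 525/598 nm at 0 and 30 min.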
Hits are given with their value; . = inactive; ? = inconclusive; / = not tested or not shown; ! = not active in a repeat; [ ] = remark or other dose. Calls follow the shape of the dose curve; as a rule, active = well fitted curve in the direction sought with a large enough effect; inconclusive = small, poorly fitted or top-dose-only effect, or another doubt; inactive = no such curve, though single readings can be large; an effect the other way counts as inactive or inconclusive.

SMILES	JMJD2A Tudor inh	HP1b chromo inh	BAZ2B block	PLK1 PBD block	G9a block	Sfp inh
Cc1cccc(CS(=O)(=O)Cc2ccc(C(=O)NC(C)c3ccccc3)o2)c1 (stereo not given)	.	.	.	.	.	.
CN1CCN(c2nc(N3CCN(CCO)CC3)nc3ccccc23)CC1	.	.	.	.	50µM	.
COc1ccc(/C=C/C(=O)c2cc(O)ccc2O)cc1	/	/	/	/	?	.
COC(=O)c1ccccc1NC(=O)CCS(=O)(=O)c1ccc(Br)s1	.	.	.	.	.	.
Cc1cccc(OCCn2ccnc2)c1	.	.	.	.	?	.
Cc1cc(C)nc(SCC(=O)Nc2ncc(C(F)(F)F)cc2Cl)n1	.	.	.	.	.	.
CCCn1c(N)c(C(=O)CSc2nc3ncc(Cl)cc3[nH]2)c(=O)n(C)c1=O	.	.	.	.	.[2.33 µM]	/
CCN(CC)CCCN1C(=O)C(=O)/C(=C(/O)c2ccc(OC)c(Cl)c2)C1c1ccco1 (stereo not given)	/	/	.	/	44.7µM	?
CC(=O)Nc1ccc(SCC(=O)NC(=O)c2ccccc2Br)cc1	.	.	.	29.9µM	?	/
CCC(C)NS(=O)(=O)c1ccc(NC(=O)CNCc2cccs2)cc1 (stereo not given)	25µM	.	/	.	/	/
COc1ccc(CN(C)C(=O)c2ccc(OCC(=O)N3CCOCC3)c(OC)c2)cc1	.	.	.	.	.	/
CCN1CCN(c2ccc(S(=O)(=O)N3CCOCC3)cc2NC(=O)/C=C/c2ccc(OC)cc2OC)CC1	.	.	.	.	40µM	/
CC[C@H](C)C1OC(=O)[C@@H](C)[C@@H](CC)NC(=O)[C@H](C)N(C)C(=O)C(C)(C)C(=O)C(C)NC(=O)[C@H](Cc2ccc(OC)cc2)N(C)C(=O)[C@H](C(C)C)N(C)C(=O)CNC(=O)[C@H](CC(C)C)N(C)C(=O)CNC1=O (stereo not given in full)	/	/	/	.	/	/
CCOc1cc(CNCCO)ccc1OCC(=O)NC(C)(C)C	.[11.4 µM]	.	?	23.8µM	.	.
COc1ccc(OC)c(Nc2nc(-c3sc(NC(=O)CC(C)C)nc3C)cs2)c1	45µM	?	?	.	8.9µM	.
CC1CC1C(=O)OCC(=O)Nc1ccccc1Oc1ccccc1 (stereo not given)	.	.	.	26.7µM	.	.
COc1ccc2nc(SCC(=O)N3CCN(c4ccc(F)cc4)CC3)c(C#N)cc2c1	?	?	.	2.99µM	?	.
CCOC(=O)C(=N/O)/C(C)=N/NC(=O)C(=O)Nc1cc(Cl)ccc1Cl	?	.	18µM	.	.	.
CC(C)(C)OC(=O)Cc1nnc(C(C(=O)OCc2ccccc2)c2ccccc2)s1 (stereo not given)	.	/	/	/	/	/
COc1ccc(/C=C(/NC(=O)c2ccccc2)C(=O)NC2CCS(=O)(=O)C2)cc1 (stereo not given)	14.1µM	.	.	15µM	.	.
COc1ccc(CCNC(=O)c2cccc(S(=O)(=O)N3CCCCCC3)c2)cc1	.	.	.	.	.[12.7 µM]	/
Cc1ccc(S(=O)(=O)n2nc(-c3ccc(Cl)cc3)nc2NCc2ccco2)cc1	.	.	.	.	.[12.7 µM]	.
O=C(NC(=S)N(Cc1ccccc1)c1ccccn1)C1CCCCC1	.	.	.	?	28.2µM	.
CSc1nnc(-c2cccc(NC(=O)c3ccccc3)c2)n1C	.	.	.	.	50.1µM	.
CCCNC(=O)c1cnc(Sc2ncc(C(F)(F)F)cc2Cl)n1C	.	.	50µM	.	.	.
SMILES	JMJD2A Tudor inh	HP1b chromo inh	BAZ2B block	PLK1 PBD block	G9a block	Sfp inh
O=C(O)c1ccccc1NC(=O)C1C2C=CC(C2)C1C(=O)O (stereo not given)	.	.	.	.	?	20µM
CCOc1ccc2oc(C(=O)N(C)CCc3ccc(OC)c(OC)c3)c(C)c2c1	.	.	.	.	.[12.7 µM]	/
CC(C)Cc1nn2c(=O)cc(COC(=O)c3ccccc3NC(=O)c3cccs3)nc2s1	.	.	.	/	.	/
Oc1[nH]c2ccccc2c1N=Nc1nncc2ccccc12	.[11.4 µM]	?	?	?	12.6µM	.
C/C=C/c1ccc(OCCCNCC(C)O)c(OC)c1 (stereo not given)	.	.	.	.	.[12.7 µM]	.
CCCSc1ncc(Cl)c(C(=O)Nc2ccc(OC)cc2OC)n1	.	.	.	/	.	/
COc1ccc(-n2c(CN3CCN(c4ccccn4)CC3)nc3ccc([N+](=O)[O-])cc3c2=O)c(OC)c1	?	.	?	.	32µM	.
Cn1c(SCc2cccc(C#N)c2)nc2ccccc2c1=O	.	.	.	.	/	.
CCOc1cc(CNCCc2ccc(S(N)(=O)=O)cc2)ccc1OCc1ccc(Cl)cc1	.	.	.	.	.	8.9µM
CCN(CC(=O)Nc1c(F)cccc1F)C(=O)Cc1ccc2c(c1)OCCO2	.	.	.	.	.[12.7 µM]	/
CCCCOC(=O)Cn1c(=O)n(CC(=O)OCCCC)c2ccccc21	.	.	.	.	.	.
Cc1ccccc1Nc1nnc(-c2ccc(C)c(S(=O)(=O)N3CCN(C)CC3)c2)c2ccccc12	.	.	.	/	.	/
CCCOc1ccc(N/C=C/C(=O)c2ccc(OC)c(OC)c2)cc1	28µM	.	.	21µM	/	.
CC(Oc1ccccc1)C(=O)N1CCN=C1SCc1ccccc1F (stereo not given)	.	.	.	.	/	.
CCC(CO)Oc1cc(NCc2ccccc2C(F)(F)F)c2ncn(C(C)C)c2c1 (stereo not given)	44.7µM	?	/	.	/	/
C/C(=N\NC(=O)C(=O)Nc1ccc(C)c(Cl)c1)c1ccncc1	.	.	.	.	.	.
CC(C)CN1CCNC(=O)C1CC(=O)NCCc1ccc(C(F)(F)F)cc1 (stereo not given)	.	.	.	.	?	.
Cc1ccc(CCNC(=O)c2ccc(NC(=O)N3CCSc4ccccc43)cc2)cc1	.	.	.	/	.	/
Cc1ccc(-c2cc(-c3ccccc3)no2)cc1	.	.	.	.	.[2.33 µM]	/
O=C1CS/C(=N\N=C\c2ccco2)N1c1ccccc1	?	.	50.1µM	.	?	.
Cc1cc(C(=O)CSc2nnc(-c3ccccc3)n2Cc2ccc3c(c2)OCO3)c(C)n1C	.	.	.	.	28µM	.
CCN(CC)c1nc(C)c2c(c1C#N)CC(C)(C)OC2	.	.	.	.	.	.
CC(C)c1nnc(NC(=O)c2nc(S(=O)(=O)Cc3ccc(F)cc3)ncc2Cl)s1	?	.	.	.	8.9µM	.
COc1ccc(C(=O)Nc2ccccc2C(=O)NC(Cc2ccc(O)cc2)C(=O)NNC(=O)c2ccccc2)cc1 (stereo not given)	.	.	.	.	.	?
C=CCn1c(-c2ccc(=O)n(Cc3ccccc3)c2)n[nH]c1=S	/	/	.	/	18µM	.
SMILES	JMJD2A Tudor inh	HP1b chromo inh	BAZ2B block	PLK1 PBD block	G9a block	Sfp inh
CC(C)CC(=O)Nc1ccc(S(=O)(=O)Nc2cc3c(cc2N2CCOCC2)n(C)c(=O)c(=O)n3C)cc1	.	.	.	/	?	/
CCc1ccc[n+](-c2[nH]c(=O)sc2/C=N/N=C(\[O-])CCn2c3ccccc3c3ccccc32)c1	.	?	?	.	45µM	.
N#Cc1cc([N+](=O)[O-])ccc1N1CCCC1	?	?	.	27µM	.	.
CCOC(=O)c1scc(-c2ccccc2)c1S(=O)(=O)Nc1ccccc1OC	.	.	?	/	14µM	/
Cc1ccnc(NC(=S)NC(=O)c2cncc(Br)c2)c1	.	.	.	.	0.631µM	.
CCOC(=O)c1oc2ccc(S(=O)(=O)n3nc(-c4ccc(Br)cc4)cc3N)cc2c1C	.	.	.	/	.	/
CN=C(NC#N)NCCSCc1csc(N=C(N)N)n1	/	/	/	/	.	.
CCCCN(C(=O)CSCc1c(C)noc1C)c1c(N)n(CCC)c(=O)[nH]c1=O	.	.	.	.	?	.
O=S(=O)(NCCc1csc2nc(-c3ccccc3)nn12)c1cc(F)ccc1F	.	.	.	/	.	/

Bioassay records (PubChem)
